Results filed as inconclusive are left out. Active and inactive are the calls of the source. The calls were made as follows, unless noted: active = hit-call score of the fitted dose curve at least 0.9, where 1 is the maximum; inactive = score below 0.9.

Assay [1] can be described thus: ATG_PBREM_CIS: Attagene CIS-FACTORIAL HepG2 Assay for human Phenobarbital-responsive Enhancer Module (PBREM) (AID 2282955). The following applies: HepG2 PBREM cis-reporter, Attagene multiplexed transcription; actives raise or lower the signal. In a few lines: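 Readout: reporter mRNA, fluorescent RT-PCR fragments separated by capillary electrophoresis. System: HepG2 transiently transfected with cis-regulated reporter units. Exposure: 24 h. Analysis: bidirectional, DMSO baseline.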

Assay [2] concerns the target Paired box protein Pax-6 (Homo sapiens) (UniProt P26367). Kind of assay: ATG_Pax6_CIS: Attagene CIS-FACTORIAL HepG2 Assay for human Paired Box 6 (PAX6) (AID 2282956). The following applies: HepG2 CIS-FACTORIAL PAX6 reporter transcription, RNA readout; actives raise or lower the signal. The gist of the method: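 DMSO-referenced bidirectional fits of reporter mRNA fluorescence; HepG2 with transient cis-promoter MRTUs, 24 h post-dose, RT-PCR plus capillary electrophoresis detection.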

A short description of assay [3]: ATG_PXRE_CIS: Attagene CIS-FACTORIAL HepG2 Assay for human Pregnane X Receptor Element (PXRE) (AID 2282957). The following applies: HepG2 Attagene CIS-FACTORIAL PXRE reporter, mRNA; actives raise or lower the signal. In a few lines:
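Bidirectional activity, baselined to DMSO, derived from reporter mRNA fluorescence (RT-PCR plus capillary electrophoresis) in HepG2 cells bearing cis-promoter reporter units, 24 h exposure.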

A short description of assay [4]: ATG_RORE_CIS: Attagene CIS-FACTORIAL HepG2 Assay for human RAR-related Orphan Receptor Element (RORE) (AID 2282959). As to conditions: HepG2 Attagene cis-factorial RORE reporter, mRNA; actives raise or lower the signal. The gist of the method: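 Measured here: transcript induction of a cis-regulated reporter in HepG2 cells transiently transfected via FuGene 6. After 24 h, RNA was processed by RT-PCR and fluorescent capillary electrophoresis; DMSO defined baseline activity.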

Assay [5] can be described thus: ATG_Sox_CIS: Attagene CIS-FACTORIAL HepG2 Assay for human SRY-box transcription factor (SOX) (AID 2282960). The following applies: HepG2 Attagene cis-factorial SOX reporter, mRNA; actives raise or lower the signal. In a few lines: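 Using transiently transfected HepG2 cells, reporter transcription driven by cis elements was assessed 24 h after dosing. Signal was fluorescence of capillary-separated RT-PCR products, with DMSO defining baseline activity.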

Assay [6] deals with Transcription factor Sp1 (Homo sapiens) (UniProt P08047). The experiment in a line: ATG_Sp1_CIS: Attagene CIS-FACTORIAL HepG2 Assay for human Specificity Protein 1 (Sp1) (AID 2282961). The following applies: HepG2 Sp1 cis-reporter transcription, actives raise or lower the signal. The gist of the method: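 After transient transfection of HepG2 cells with cis-promoter reporter units and 24 h chemical treatment, reporter transcripts were quantified by RT-PCR and capillary electrophoresis fluorescence. Gain- and loss-of-signal fitted against DMSO.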

Assay [7] in a line: ATG_SREBP_CIS: Attagene CIS-FACTORIAL HepG2 Assay for human Sterol Regulatory Element Binding (SREBP) (AID 2282962). The following applies: HepG2 Attagene cis-factorial SREBP reporter, mRNA; actives raise or lower the signal. In a few lines: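 In this cis-format assay, HepG2 liver cells express reporters controlled by promoter elements responsive to native transcription factors. Exposure lasts 24 h; reporter mRNA fluorescence from capillary electrophoresis gives the signal, fitted bidirectionally against DMSO.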

Assay [8] concerns the target Signal transducer and activator of transcription 3 (Homo sapiens) (UniProt P40763). Kind of assay: ATG_STAT3_CIS: Attagene CIS-FACTORIAL HepG2 Assay for human Signal Transducer and Activator of Transcription 3 (STAT3) (AID 2282963). As to conditions: HepG2, Attagene cis-factorial STAT3 reporter transcription; actives raise or lower the signal. In a few lines: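 Cis-factorial format: endogenous transcription factors in HepG2 drive transfected reporter units. After 24 h treatment, reporter RNA was reverse-transcribed, amplified, FAM-labelled and HpaI-digested before CE analysis; activity scored in both directions against DMSO.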

A short description of assay [9]: ATG_TA_CIS: Attagene CIS-FACTORIAL HepG2 Assay for human TA Basal Promoter (AID 2282964). The following applies: HepG2 Attagene CIS-factorial TA basal promoter reporter; actives raise or lower the signal. The gist of the method:
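Cis-factorial format in HepG2: reporters report endogenous factors, not chimeric Gal4 fusions. After 24 h treatment, reporter transcripts were measured by RT-PCR-capillary electrophoresis fluorescence, analysed bidirectionally versus DMSO.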

Assay [10] can be described thus: ATG_TCF_b_cat_CIS: Attagene CIS-FACTORIAL HepG2 Assay for human T-Cell-Factor with beta-catenin (TCF/b-cat) (AID 2282965). As to conditions: HepG2 TCF/beta-catenin cis-reporter transcription, actives raise or lower the signal. In a few lines:
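Endogenous transcription factor activity is captured through cis-promoter reporter constructs transiently introduced into human HepG2 liver cells. Induced reporter mRNA is measured after 24 h and fitted bidirectionally relative to DMSO.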

Assay [11] can be described thus: ATG_TAL_CIS: Attagene CIS-FACTORIAL HepG2 Assay for human TAL Basal Promoter (AID 2282966).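 Also: background control endpoint measuring basal TAL promoter reporter mRNA not a specific factor.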 The following applies: HepG2 Attagene cis-factorial TAL promoter reporter; actives raise or lower the signal. The gist of the method: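 Human hepatoma HepG2 cells, transfected with promoter-regulated reporter units, were treated 24 h. Reporter transcript levels, measured through RT-PCR and capillary electrophoresis, were fitted for gain or loss relative to DMSO.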

Assay [12] in a line: ATG_TGFb_CIS: Attagene CIS-FACTORIAL HepG2 Assay for human Transforming Growth Factor (TGF) (AID 2282967). The following applies: HepG2 Attagene CIS TGFb reporter, mRNA transcription; actives raise or lower the signal. The gist of the method:
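Multiplexed cis-reporter HepG2 system, 24 h treatment; mRNA induction read by fluorescence after RT-PCR and CE; DMSO negative control, bidirectional curve fitting.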

Assay [13] in a line: ATG_VDRE_CIS: Attagene CIS-FACTORIAL HepG2 Assay for human Vitamin D Receptor Element (VDRE) (AID 2282968). The following applies: HepG2 VDRE cis-reporter transcription, actives raise or lower the signal. The gist of the method:
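Measures endogenous factor activity through cis-element-driven reporter transcripts in transiently transfected HepG2. Cells are treated 24 h; reporter mRNA is quantified by RT-PCR and capillary electrophoresis; fitting is bidirectional.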

The target in assay [14] is Steroid hormone receptor ERR1 (Homo sapiens) (UniProt P11474). Kind of assay: ATG_ERRa_TRANS: Attagene TRANS-FACTORIAL HepG2 Assay for human Estrogen-Related Receptor alpha (ERRa) (AID 2282971; active = hit-call score of the fitted dose curve at least 0.9, where 1 is the maximum). As to conditions: HepG2 Attagene TRANS reporter, ERRa transactivation. In a few lines: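 Signal gain relative to DMSO for an ERRa-Gal4 chimeric receptor, read as reporter mRNA by RT-PCR/capillary electrophoresis. Human HepG2 liver cells, transient multiplex reporter transfection, 24 h chemical exposure.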

Assay [15] addresses X-box-binding protein 1 (Homo sapiens) (UniProt P17861). Kind of assay: ATG_Xbp1_CIS: Attagene CIS-FACTORIAL HepG2 Assay for human X-box Binding Protein 1 (XBP1) (AID 2282972). The following applies: HepG2 XBP1 cis-element reporter, Attagene multiplex; actives raise or lower the signal. The gist of the method:
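Changes in reporter transcript abundance, read by RT-PCR and capillary electrophoresis, reflect endogenous transcription factor activity. Transfected HepG2 cells received compound for 24 hours; DMSO defined baseline for bidirectional analysis.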

The nature of assay [16]: ATG_M_19_TRANS: Attagene TRANS-FACTORIAL HepG2 Assay for M19 Transcription Factor (Internal Marker) (AID 2282974; active = hit-call score of the fitted dose curve at least 0.9, where 1 is the maximum). As to conditions: HepG2 Attagene TRANS-FACTORIAL M19 internal marker reporter. In a few lines:
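Gain-of-signal in reporter mRNA, relative to DMSO, was scored from capillary electrophoresis fluorescence. HepG2 cells carried transiently transfected multiple reporter transcription units and were incubated with test chemicals for 24 h.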

Assay [17] concerns the target Estrogen receptor (Homo sapiens) (UniProt P03372). Kind of assay: ATG_ERa_TRANS: Attagene TRANS-FACTORIAL HepG2 Assay for human Estrogen Receptor alpha (ERa) (AID 2282970; active = hit-call score of the fitted dose curve at least 0.9, where 1 is the maximum). The following applies: HepG2 Attagene TRANS ERa GAL4 reporter, mRNA. In a few lines: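 Signal derives from fluorescence of labelled reporter PCR fragments separated by capillary electrophoresis. HepG2 cells transiently carrying multiple GAL4-UAS reporter units were treated 24 hours, and induction above DMSO baseline was fitted as activity.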

Assay [18] deals with Nuclear receptor subfamily 1 group I member 3 (Homo sapiens) (UniProt Q14994). The experiment in a line: ATG_CAR_TRANS: Attagene TRANS-FACTORIAL HepG2 Assay for human Constitutive Androstane Receptor (CAR) (AID 2282969; active = hit-call score of the fitted dose curve at least 0.9, where 1 is the maximum;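 also: activators raise reporter mRNA above DMSO so AC50 marks induction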). As to conditions: HepG2 Attagene TRANS-FACTORIAL CAR reporter. In a few lines:
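Signal is reporter mRNA induction relative to DMSO, measured 24 h after dosing by RT-PCR with fluorescent primer extension and capillary electrophoresis. Human HepG2 liver cells carried transiently transfected chimeric NR-Gal4/GAL4-UAS reporter constructs.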

Assay [19] can be described thus: ATG_GAL4_TRANS: Attagene TRANS-FACTORIAL HepG2 Assay for GAL4 (Internal Marker) (AID 2282976; active = hit-call score of the fitted dose curve at least 0.9, where 1 is the maximum). As to conditions: HepG2 Attagene TRANS GAL4 internal marker reporter. In a few lines:
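Liver HepG2 line bearing multiplexed GAL4-UAS reporter constructs; 24 h chemical treatment. Transcripts were quantified as fluorescent fragments on capillary electrophoresis after RT-PCR and HpaI cut, with activity fitted upward from DMSO.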

Paired box protein Pax-6 (Homo sapiens), sequence (P26367 whole entry, looked up): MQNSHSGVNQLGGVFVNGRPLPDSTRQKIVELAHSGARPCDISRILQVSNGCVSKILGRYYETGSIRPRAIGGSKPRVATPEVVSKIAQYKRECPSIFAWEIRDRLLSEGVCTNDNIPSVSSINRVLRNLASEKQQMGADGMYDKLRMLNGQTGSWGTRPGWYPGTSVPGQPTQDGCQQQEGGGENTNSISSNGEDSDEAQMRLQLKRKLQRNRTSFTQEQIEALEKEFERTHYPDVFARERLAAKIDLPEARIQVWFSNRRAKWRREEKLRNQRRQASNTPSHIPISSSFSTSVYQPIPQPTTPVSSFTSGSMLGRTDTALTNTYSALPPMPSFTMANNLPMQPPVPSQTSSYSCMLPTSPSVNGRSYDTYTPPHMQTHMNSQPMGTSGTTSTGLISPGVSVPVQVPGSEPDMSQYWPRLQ
Signal transducer and activator of transcription 3 (Homo sapiens), sequence (P40763 whole entry, looked up): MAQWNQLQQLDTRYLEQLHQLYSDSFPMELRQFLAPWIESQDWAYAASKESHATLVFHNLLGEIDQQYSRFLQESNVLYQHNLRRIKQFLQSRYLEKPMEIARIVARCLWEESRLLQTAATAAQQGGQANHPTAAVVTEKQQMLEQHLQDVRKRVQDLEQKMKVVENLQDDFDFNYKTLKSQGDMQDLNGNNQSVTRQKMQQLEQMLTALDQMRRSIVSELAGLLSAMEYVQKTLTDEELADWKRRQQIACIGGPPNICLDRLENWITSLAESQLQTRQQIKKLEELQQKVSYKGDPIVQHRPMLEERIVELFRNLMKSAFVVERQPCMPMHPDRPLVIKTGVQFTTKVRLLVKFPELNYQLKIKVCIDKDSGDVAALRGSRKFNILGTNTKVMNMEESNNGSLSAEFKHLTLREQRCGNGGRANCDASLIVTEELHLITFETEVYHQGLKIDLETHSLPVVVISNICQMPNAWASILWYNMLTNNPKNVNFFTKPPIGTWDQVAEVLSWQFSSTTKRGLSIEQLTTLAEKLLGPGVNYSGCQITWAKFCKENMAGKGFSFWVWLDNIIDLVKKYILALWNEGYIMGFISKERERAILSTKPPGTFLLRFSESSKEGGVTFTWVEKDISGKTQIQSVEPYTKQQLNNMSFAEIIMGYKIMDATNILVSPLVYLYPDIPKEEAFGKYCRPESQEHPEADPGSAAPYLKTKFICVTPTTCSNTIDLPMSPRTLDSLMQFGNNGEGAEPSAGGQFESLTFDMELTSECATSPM
Transcription factor Sp1 (Homo sapiens), sequence (P08047 whole entry, looked up): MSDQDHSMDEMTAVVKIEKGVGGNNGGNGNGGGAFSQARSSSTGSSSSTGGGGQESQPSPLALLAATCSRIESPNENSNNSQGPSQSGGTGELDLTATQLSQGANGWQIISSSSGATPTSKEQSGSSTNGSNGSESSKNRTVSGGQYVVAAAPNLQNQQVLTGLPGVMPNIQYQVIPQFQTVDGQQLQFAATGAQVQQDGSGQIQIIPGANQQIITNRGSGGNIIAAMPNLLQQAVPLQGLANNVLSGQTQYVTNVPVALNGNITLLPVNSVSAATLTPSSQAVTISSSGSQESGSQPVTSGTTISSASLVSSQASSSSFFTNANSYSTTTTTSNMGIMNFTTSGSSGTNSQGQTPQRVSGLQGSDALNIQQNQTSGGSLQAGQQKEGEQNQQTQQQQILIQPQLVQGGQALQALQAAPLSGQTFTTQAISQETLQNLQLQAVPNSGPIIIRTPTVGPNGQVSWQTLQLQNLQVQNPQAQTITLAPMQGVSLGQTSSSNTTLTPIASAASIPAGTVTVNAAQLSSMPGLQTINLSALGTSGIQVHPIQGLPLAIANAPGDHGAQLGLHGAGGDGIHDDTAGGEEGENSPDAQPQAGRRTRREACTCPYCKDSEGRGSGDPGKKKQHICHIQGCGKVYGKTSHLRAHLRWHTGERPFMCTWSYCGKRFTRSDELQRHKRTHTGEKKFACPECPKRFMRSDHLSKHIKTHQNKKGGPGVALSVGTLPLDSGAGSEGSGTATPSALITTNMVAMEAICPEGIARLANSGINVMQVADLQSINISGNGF
X-box-binding protein 1 (Homo sapiens), sequence (P17861 whole entry, looked up): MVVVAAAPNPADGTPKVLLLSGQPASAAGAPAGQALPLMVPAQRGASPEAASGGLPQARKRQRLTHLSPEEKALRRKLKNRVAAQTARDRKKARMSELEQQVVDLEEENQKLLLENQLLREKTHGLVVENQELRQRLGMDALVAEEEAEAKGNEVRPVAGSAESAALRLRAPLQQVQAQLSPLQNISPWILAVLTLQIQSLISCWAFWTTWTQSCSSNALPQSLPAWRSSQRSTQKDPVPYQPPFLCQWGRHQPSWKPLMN
Estrogen receptor (Homo sapiens), sequence (P03372 whole entry, looked up, the tested form may be a part): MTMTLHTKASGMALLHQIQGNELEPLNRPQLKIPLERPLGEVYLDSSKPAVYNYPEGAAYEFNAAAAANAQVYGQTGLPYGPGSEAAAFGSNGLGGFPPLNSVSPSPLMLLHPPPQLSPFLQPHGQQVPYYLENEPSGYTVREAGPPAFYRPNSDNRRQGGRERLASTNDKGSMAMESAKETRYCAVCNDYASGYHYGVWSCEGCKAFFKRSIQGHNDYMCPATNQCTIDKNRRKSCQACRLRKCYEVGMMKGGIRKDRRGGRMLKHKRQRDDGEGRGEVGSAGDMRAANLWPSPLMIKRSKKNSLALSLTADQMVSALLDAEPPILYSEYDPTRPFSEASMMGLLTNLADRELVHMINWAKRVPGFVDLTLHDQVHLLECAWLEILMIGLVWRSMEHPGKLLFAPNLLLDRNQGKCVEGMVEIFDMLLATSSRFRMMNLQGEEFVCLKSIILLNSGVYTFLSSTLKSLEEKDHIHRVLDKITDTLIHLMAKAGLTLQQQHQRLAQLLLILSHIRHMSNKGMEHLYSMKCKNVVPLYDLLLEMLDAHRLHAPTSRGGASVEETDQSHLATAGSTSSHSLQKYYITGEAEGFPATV
Nuclear receptor subfamily 1 group I member 3 (Homo sapiens), sequence (Q14994 whole entry, looked up, the tested form may be a part): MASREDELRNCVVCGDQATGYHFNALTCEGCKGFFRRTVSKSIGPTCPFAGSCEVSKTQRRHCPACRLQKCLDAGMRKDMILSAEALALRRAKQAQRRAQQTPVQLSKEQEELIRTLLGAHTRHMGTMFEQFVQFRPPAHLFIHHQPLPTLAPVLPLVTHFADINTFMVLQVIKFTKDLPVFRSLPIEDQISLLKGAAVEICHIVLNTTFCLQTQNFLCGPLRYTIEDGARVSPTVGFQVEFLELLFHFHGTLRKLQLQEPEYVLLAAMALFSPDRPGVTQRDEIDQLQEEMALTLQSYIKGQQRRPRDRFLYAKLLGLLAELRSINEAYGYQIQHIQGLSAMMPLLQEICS
Steroid hormone receptor ERR1 (Homo sapiens), sequence (P11474 whole entry, looked up, the tested form may be a part): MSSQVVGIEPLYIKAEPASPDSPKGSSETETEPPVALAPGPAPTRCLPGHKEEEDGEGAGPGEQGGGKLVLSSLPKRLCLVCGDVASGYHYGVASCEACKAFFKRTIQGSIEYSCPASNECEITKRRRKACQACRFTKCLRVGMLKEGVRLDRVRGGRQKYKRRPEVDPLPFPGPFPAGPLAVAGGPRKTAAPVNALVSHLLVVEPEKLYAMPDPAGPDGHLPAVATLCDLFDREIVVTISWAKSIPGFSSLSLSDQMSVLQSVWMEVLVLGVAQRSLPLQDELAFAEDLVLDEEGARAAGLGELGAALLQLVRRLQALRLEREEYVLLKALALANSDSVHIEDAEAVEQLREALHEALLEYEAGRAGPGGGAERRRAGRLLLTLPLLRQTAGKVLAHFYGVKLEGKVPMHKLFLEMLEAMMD

Regarding `NC(=O)Nc1ccccc1`, the outcome in assay [1], in [2], in [3], in [4], in assay [5] and in [6] was inactive. For the same compound, the compound was called inactive in assay [7], in [8], in assay [9], in assay [10], in [11] and in assay [12]. The call in assay [13], in [14], in [15] and in [16] was inactive.

Turning to `C[Si](C)(C)N[Si](C)(C)C`, the result in assay [1], in assay [2], in assay [3], in assay [4], in assay [5] and in [6] was inactive. Further, the compound was called inactive in assay [7], in assay [8], in assay [9], in assay [10], in assay [11] and in [12]. Also, the outcome in assay [13], in assay [17] and in assay [15] was inactive.

Consider `CC1(C)[C@@H]2CC[C@@]1(C)C(=O)C2`, for which the result in assay [1], in [2], in assay [3], in [4], in [5] and in [6] was inactive. Further, the call in [7], in assay [8], in assay [9], in assay [10], in [11] and in [12] was inactive. The result in [13], in [17], in assay [15] and in [16] was inactive.

Consider `CC(C)=CCl`, for which the outcome in assay [1], in [2], in assay [3], in [4], in assay [5] and in [6] was inactive. For the same compound, the compound was called inactive in [7], in assay [8], in assay [9], in assay [10], in assay [11] and in assay [12]. Further, the result in assay [13], in assay [17] and in [15] was inactive.

One may read the AC50 as the concentration at which the activity in the assay is half-maximal. Regarding `CCCCC1C(=O)N(c2ccccc2)N(c2ccccc2)C1=O`, the outcome in assay [1], in assay [2], in [4], in [5], in [6] and in [7] was inactive. Further, the compound was classed as inactive in assay [8], in assay [10], in assay [11], in assay [12], in [13] and in assay [18]. The compound was classed as inactive in assay [17], in assay [15], in assay [16] and in [19]. Moreover, the AC50 in assay [3] is 1.44 µM (active).

With `Nc1ccc(C(=O)OCCCOC(=O)c2ccc(N)cc2)cc1`, the result in assay [1], in assay [2], in assay [5], in assay [6], in [7] and in assay [10] was inactive. Besides, the compound was called inactive in [11], in [12], in assay [17], in assay [15], in assay [16] and in assay [19]. Further, the AC50 in assay [3] is 27.5 µM (active); in assay [13], 48.8 µM (active).

For `C=CC(=O)OCCCCCCCCCC`, the result in [1], in assay [2], in [5], in assay [6], in assay [7] and in [8] was inactive. Also, the compound was called inactive in assay [9], in [10], in [11], in assay [12], in assay [18] and in assay [17]. Moreover, the compound was classed as inactive in assay [15], in assay [16] and in assay [19]. Moreover, the AC50 in assay [3] is 26.4 µM (active).

The values are drawn from PubChem BioAssay (EPA / NIEHS).
